Consider eleven molecules from PubChem BioAssay (NCATS).

Molecules are shown by their SMILES. Inconclusive results are not listed. Unmarked numbers belong to inactive results. Calls of active or inactive are those of the source. Unless noted, calls follow the shape of the dose curve; as a rule, active = well fitted curve in the direction sought with a large enough effect; inconclusive = small, poorly fitted or top-dose-only effect, or another doubt; inactive = no such curve, though single readings can be large; an effect the other way counts as inactive or inconclusive.

The target in experiment [1] is Cellular tumor antigen p53 (Homo sapiens) (UniProt P04637). Briefly: Primary qHTS for small molecule compounds that upregulate eGFP-tagged delta133p53alpha (in N-terminal) cells. (AID 2060322).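 Also: cells pre-induced with doxycycline then dosed without doxycycline; series mostly up to about 56 µM; 0% = DMSO vehicle and 100% = reference activator; nearly all actives have a fitted effect of over 75% in size.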 As to conditions: NCI-H358 eGFP-delta133p53alpha fluorescence, 24 h; activation: stronger effect = higher value. Summed up:
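NCI-H358 cells pre-induced 24 h with 10 ng/ml doxycycline for eGFP-delta133p53alpha, plated dox-free and exposed 24 h at 37C to titrated compounds. Fixed, Hoechst-stained; gated GFP peak intensity by laser scanning cytometry, normalized to DMSO (0%) and 57.5 uM 5-azacytidine (100%).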
On the technique in general: In qHTS, concentration-response curves come from the screen itself.

The target in experiment [2] is Aldehyde dehydrogenase, mitochondrial (Homo sapiens) (UniProt P05091). Briefly: qHTS for Inhibitors of the Aldehyde Dehydrogenase Family (ALDH2) Confirmatory screens (AID 2061303; active = well fitted inhibition curve with a large enough effect; title and protocol of this record describe different tests; also: % is scaled to controls: 0 for no effect and ±100 for the full control effect; nearly all actives have a fitted effect of over 45% in size).
Experiment [3] can be described thus: qHTS for Inhibitors of the Aldehyde Dehydrogenase Family (ALDH1A2, ALDH1A3, ALDH2, ALDH3A1) (AID 2061307). Also: % is scaled to controls: 0 for no effect and ±100 for the full control effect; nearly all actives have a fitted effect of over 50% in size.
The target in experiment [4] is Aldehyde dehydrogenase, mitochondrial (Homo sapiens) (UniProt P05091). The experiment is described as follows: qHTS for Inhibitors of the Aldehyde Dehydrogenase Family (ALDH2) Primary screen (AID 2061308).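 Also: plate controls were vehicle for no effect and reference inhibitor for full effect; nearly all actives have a fitted effect of over 55% in size.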
The target of experiment [5] is Retinal dehydrogenase 2 (Homo sapiens) (UniProt O94788). The experiment is described as follows: qHTS for Inhibitors of the Aldehyde Dehydrogenase Family (ALDH1A2) Confirmation screens (AID 2061314). Also: % is scaled to controls: 0 for no effect and ±100 for the full control effect; nearly all actives have a fitted effect of over 65% in size.
Experiment [6] has as its target Retinaldehyde dehydrogenase 3 (Homo sapiens) (UniProt P47895). Briefly: qHTS for Inhibitors of the Aldehyde Dehydrogenase Family (ALDH1A3) Primary screen (AID 2061315). Also: potency is read from the fitted curve at half-maximal effect.
Experiment [7] has as its target Aldehyde dehydrogenase 1A1 (Homo sapiens) (UniProt P00352). Briefly: qHTS for Inhibitors of the Aldehyde Dehydrogenase Family (ALDH1A1) Confirmatory screens (AID 2061316). Also: % is scaled to controls: 0 for no effect and ±100 for the full control effect; nearly all actives have a fitted effect of over 65% in size.
In experiment [8] the target is Aldehyde dehydrogenase, mitochondrial (Homo sapiens) (UniProt P05091). The experiment is described as follows: qHTS for Inhibitors of the Aldehyde Dehydrogenase Family (ALDH2) Validation screens (AID 2061302; active = well fitted inhibition curve with a large enough effect; title and protocol of this record describe different tests;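 also: plate controls were DMSO vehicle for no effect and maximal DPI positive control response for full effect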).
For experiment [9], the target named is Retinaldehyde dehydrogenase 3 (Homo sapiens) (UniProt P47895). Briefly: qHTS for Inhibitors of the Aldehyde Dehydrogenase Family (ALDH1A3) Validation screen (AID 2061312). Also: % is scaled to controls: 0 for no effect and ±100 for the full control effect; nearly all actives have a fitted effect of over 45% in size.
The nature of experiment [10]: BET inhibitor-based combinations targeting novel dependencies in MECOM-rearranged (r) AML: OCI-AML3 cell line (AID 2202232).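 Also: series mostly up to about 46 µM; plate controls were DMSO vehicle wells for no effect and wells without cells for full effect; nearly all actives have a fitted effect of over 35% in size.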 The note with it: Potency: OCI-AML3 viability. The method in brief: (§1)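 Here, 11-point titrations of each agent were applied to 500 seeded cells and incubated 48 hr; CellTiter-Glo signal, scaled against DMSO and empty wells, was integrated as AUC, then Z-scored within the individual line.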

Experiment [11] can be described thus: BET inhibitor-based combinations targeting novel dependencies in MECOM-rearranged (r) AML: MV-4-11 cell line (AID 2202233).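 Also: plate controls were DMSO for no effect and blank wells for full effect; nearly all actives have a fitted effect of over 45% in size.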 The method in brief:
(§2)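 Normalized to DMSO and empty-well controls, the luminescence data from CellTiter-Glo after 48 hr drug exposure were fitted across 11 concentrations. Reported metrics are area under the dose-response curve and its Z-transformed form.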

The nature of experiment [12]: BET inhibitor-based combinations targeting novel dependencies in MECOM-rearranged (r) AML: HNT-34 cell line (AID 2202234).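 Also: plate controls were vehicle wells for no effect and cell-free wells for full effect; nearly all actives have a fitted effect of over 35% in size.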 The method in brief:
as §2

Experiment [13] in a line: BET inhibitor-based combinations targeting novel dependencies in MECOM-rearranged (r) AML: UCSD-AML1 cell line (AID 2202235).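 Also: series mostly up to about 46 µM; plate controls were DMSO vehicle wells for no effect and blank wells for full effect; nearly all actives have a fitted effect of over 40% in size.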 Summed up:
as §2

A short description of experiment [14]: BET inhibitor-based combinations targeting novel dependencies in MECOM-rearranged (r) AML: AML-191 cell line (AID 2202236;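 also: plate controls were vehicle wells for no effect and wells without cells for full effect; nearly all actives have a fitted effect of over 35% in size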). Summed up: as §1

Chain of Cellular tumor antigen p53 (Homo sapiens) (P04637 whole entry, looked up): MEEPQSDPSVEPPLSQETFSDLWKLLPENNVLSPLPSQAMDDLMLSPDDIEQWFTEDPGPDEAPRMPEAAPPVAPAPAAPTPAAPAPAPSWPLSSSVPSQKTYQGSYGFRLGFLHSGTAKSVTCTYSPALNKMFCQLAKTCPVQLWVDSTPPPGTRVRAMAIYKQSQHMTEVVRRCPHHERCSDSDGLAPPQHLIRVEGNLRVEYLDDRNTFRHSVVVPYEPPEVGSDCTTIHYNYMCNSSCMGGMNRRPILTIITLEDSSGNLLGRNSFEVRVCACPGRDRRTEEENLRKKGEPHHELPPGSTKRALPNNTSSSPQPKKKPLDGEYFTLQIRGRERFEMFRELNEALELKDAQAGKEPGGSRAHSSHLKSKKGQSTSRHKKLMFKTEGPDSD

With `C[C@@]1(C(=O)O)CC[C@]2(C)CC[C@]3(C)C4=CC(=O)c5cc(O)c(O)cc5[C@]4(C)CC[C@@]3(C)[C@@H]2C1`, the activation in experiment [1] was -19.1%. Moreover, the Potency entry in experiment [2], in experiment [3], in experiment [4], in [5] and in experiment [7] was “inactive” each time. Also, in [6], the Potency was 4.47 µM (active).
With `C=CCN1CC[C@]23CCCCC2[C@H]1Cc1ccc(O)cc13` (stereo not given in full), in experiment [1], the activation was -35.3%. In addition, the Potency result in experiment [8] and in [9] was “inactive” each time.
For the molecule `CC(C)NP(=O)(NC(C)C)OP(=O)(NC(C)C)NC(C)C`, in [1], the activation was -39%. For the same molecule, the Potency entry in experiment [8] and in experiment [9] was “inactive” throughout.
Consider `CC(=O)NBr`, for which the activation in experiment [1] is -8.24%. Further, the Potency result in experiment [8] and in experiment [9] was “inactive” in each case.
On to `COC1=C[C@@H]2[C@@H]3Cc4ccc(OC)c(O)c4[C@]2(CCN3C)CC1=O`, for which the Potency result in experiment [10], in experiment [11], in experiment [12], in experiment [13] and in experiment [14] was “inactive” throughout.
Regarding `CCOC(=O)C1(CCc2ccccc2)CCN(Cc2ccc(NC(C)=O)cc2)CC1`, in [1], the activation is -12.4%. For the same molecule, the Potency entry in experiment [4], in [9] and in experiment [6] was “inactive” each time.
`CN(Cc1cccc(-c2ccncc2)c1)C(=O)Oc1ccc(-c2ccc(C(N)=O)cc2)cc1`: the activation in [1] is -8.11%. Moreover, the Potency entry in experiment [4], in experiment [9] and in experiment [6] was “inactive” throughout.
In the case of `Cc1ccc2c(c1)[C@H]1CN(C)CC[C@H]1N2C(=O)CSc1nnnn1-c1ccc(Cl)cc1`, the activation in experiment [1] is -6.68%. For the same molecule, the Potency result in experiment [4], in [9] and in experiment [6] was “inactive” throughout.
On to `CN(C(=O)Cc1ccccc1)C(CN1CCCC1)c1ccccc1` (stereo not given), for which the activation in experiment [1] was -0.477%. For the same molecule, the Potency result in [4], in [9] and in [6] was “inactive” in each case.
In the case of `COC1(C[S@@](=O)c2ccccc2)CCN(CCc2c[nH]c3ccc(F)cc23)CC1`, the activation in [1] was -6.68%. The Potency entry in experiment [4], in [9] and in experiment [6] was “inactive” throughout.
Consider `CCOC(=O)c1ccc(-c2ccc(OC(=O)N(C)Cc3cccc(-c4ccncc4)c3)cc2)cc1`, for which the activation in experiment [1] is -12.9%. Also, the Potency result in experiment [4], in [9] and in experiment [6] was “inactive” throughout.
